Source: PubChem BioAssay (The Scripps Research Institute Molecular Screening Center)
GSTO1 inh = inhibitors of recombinant GSTO1, primary screen, counter-screen for RBBP9 inhibitor project, biochemical, fluorescence polarization; Glutathione S-transferase omega-1 (Homo sapiens), P78417; 300,000 tested, 1.1% active; activity-based probe fluorescence polarization; inhibition, % at 5.96 µM; AID 1974, 2009;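 active = inhibition above the campaign mean inhibition plus 3 SD, cut at about 35% in these data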;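 note: 0% = GSTO1-1 with DMSO and 100% = wells lacking GSTO1-1 enzyme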
LYPLA1 inh = LYPLA1 inhibitors, primary screen, counter-screen for PME1 inhibitor project, biochemical, fluorescence polarization, FP-Rh probe ABPP | Acyl-protein thioesterase 1 (Homo sapiens), O75608 | recombinant LYPLA1 | inhibition, % at 5.9 µM | 320,000 tested, 0.16% active;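 active = inhibition above the mean of all tested compounds plus 3 SD, set per campaign, cut at about 14% in these data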;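 note: inhibitors block serine hydrolase probe labeling of LYPLA1 so polarization falls; 0% = enzyme with DMSO and 100% = wells lacking LYPLA1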
LYPLA2 inh = LYPLA2 inhibitors, primary screen, counter-screen for PME1 inhibitor project, biochemical, fluorescence polarization, FP-Rh probe ABPP; Acyl-protein thioesterase 2 (Homo sapiens), O95372; inhibition, % at 5.9 µM; recombinant LYPLA2; 320,000 tested, 0.38% active;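 active = inhibition above the screen-wide mean plus 3 SD, limit set per campaign, cut at about 26% in these data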;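 note: 0% = LYPLA2 with DMSO and 100% = wells lacking LYPLA2 enzyme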
Target sequence (O95372 whole entry, looked up): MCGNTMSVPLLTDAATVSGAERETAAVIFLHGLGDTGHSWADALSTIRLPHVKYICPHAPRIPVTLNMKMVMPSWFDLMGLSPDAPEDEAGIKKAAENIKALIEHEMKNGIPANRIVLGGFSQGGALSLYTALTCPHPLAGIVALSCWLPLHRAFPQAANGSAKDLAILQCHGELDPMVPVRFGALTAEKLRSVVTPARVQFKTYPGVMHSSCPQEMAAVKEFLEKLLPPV
Fam108B inh = mouse Fam108B serine hydrolase inhibitors, primary screen, counter-screen for RBBP9 inhibitor project, biochemical, fluorescence polarization. recombinant Fam108B, FP-Rh probe fluorescence polarization. inhibition, % at 9.51 µM. 300,000 tested, 0.33% active. AID 1947, 2009;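 active = inhibition above the screen mean inhibition plus 3 SD, computed separately per campaign, cut at about 18% in these data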;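 note: inhibitors lower polarization as less probe binds the enzyme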
PME-1 primary = PME-1 inhibitors via competitive probe labeling, primary screen, biochemical, fluorescence polarization, FP-Rh probe, HTS; Protein phosphatase methylesterase 1 (Homo sapiens), Q9Y570; recombinant PME-1; inhibition, % at 5.9 µM; 320,000 tested, 0.53% active;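 active = inhibition above the campaign mean of all compounds plus 3 SD, cut at about 26% in these data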;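 note: competitive labeling of PME-1 active site by serine hydrolase directed probe; 0% = PME-1 with DMSO and 100% = wells lacking PME-1 enzyme; inhibitors block probe labeling so polarization falls and inhibition rises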
Target sequence (Q9Y570 whole entry, looked up): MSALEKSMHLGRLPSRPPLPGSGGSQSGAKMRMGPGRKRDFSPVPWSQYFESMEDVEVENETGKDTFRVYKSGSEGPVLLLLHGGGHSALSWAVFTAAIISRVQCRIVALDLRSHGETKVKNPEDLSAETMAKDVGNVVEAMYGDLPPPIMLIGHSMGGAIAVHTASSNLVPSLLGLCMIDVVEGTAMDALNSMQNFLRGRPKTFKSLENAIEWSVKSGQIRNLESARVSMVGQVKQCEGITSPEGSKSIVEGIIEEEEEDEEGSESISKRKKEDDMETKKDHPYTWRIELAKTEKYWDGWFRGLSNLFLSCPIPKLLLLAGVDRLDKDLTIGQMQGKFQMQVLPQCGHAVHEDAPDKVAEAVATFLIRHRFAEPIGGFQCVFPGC
PREPL inh = PREPL enzyme inhibitors, primary screen, biochemical, fluorescence polarization | 320,000 tested, 0.68% active | recombinant PREPL, fluorescence polarization activity-based probe | inhibition, % at 5.96 µM | AID 2751, 2010; in the data active = inhibition above about 43%;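 note: 0% = enzyme with DMSO and 100% = wells lacking enzyme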
GSTO1 inh conf = GSTO1 inhibitor hit confirmation, counter-screen for RBBP9 inhibitor project, biochemical, fluorescence polarization, triplicate. 2,400 tested, 54% active. recombinant GSTO1, probe fluorescence polarization. shares compounds with GSTO1 inh. inhibition, % at 5.96 µM;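 active = inhibition above the primary screen's cutoff, its mean inhibition plus 3 SD, cut at about 35% in these data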;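 note: loss of polarization as inhibitors block binding of rhodamine sulfonate ester activity probe; 0% = GSTO1 with DMSO and 100% = wells lacking GSTO1 enzyme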
GSTO1 recomb ABPP = inhibitors of purified human GSTO1, late-stage follow-up, biochemical, gel ABPP, SE-Rh probe, percent inhibition; inhibition, % at 1 µM; 130 tested, 30% active; shares compounds with GSTO1 inh; recombinant GSTO1, gel ABPP SE-Rh probe fluorescence;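 active = inhibition of the enzyme GSTO1 above about 75%, limit read from the data; inactive = inhibition below that limit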
Starred values were filed as active, the others as inactive; / = no result shown. Rows were chosen to be rich in hits. Some 2% of all compounds tested hit in one or more screens of this group.

SMILES | GSTO1 inh | LYPLA1 inh | LYPLA2 inh | Fam108B inh | PME-1 primary | PREPL inh | GSTO1 inh conf | others
N#CCCN1CCN(C(=O)c2c(N)no[n+]2[O-])CC1 | 3 | 0 | -4 | 1 | 0 | 4 | /
CSC(=NC#N)N1CCN(C(=NC#N)SC)CC1 | 3 | -3 | -6 | 0 | -2 | 20 | /
COc1ccc(/C=C2/C(=O)N(c3ccccc3)N=C2C)cc1Br | 58* | 1 | -5 | 4 | 4 | 9 | 19
CCCCN(C)CCNC(=O)CN1C(=O)CSc2ccc(S(=O)(=O)N3CCCC3)cc21 | 4 | -5 | -2 | -1 | 2 | -1 | /
CC1CCc2c(sc(NC(=O)c3ccccc3C(=O)O)c2C#N)C1 (centres undefined) | -6 | 2 | -3 | 0 | -1 | -1 | /
COc1cc(OC)c(NS(=O)(=O)c2cc(C(=O)OC(C)C(=O)NC3CC3)c(Cl)cc2Cl)cc1Cl (centres undefined) | 46* | -3 | 4 | 0 | 11 | 11 | 66*
Cc1ccc(C)c(S(=O)(=O)Nc2ccc(O)c3ccccc23)c1 | 53* | -1 | 5 | -1 | -4 | -3 | 0
O=C1CCC(C(=O)Nc2cccc(Br)c2)N1 (centres undefined) | -1 | 6 | 1 | 2 | 2 | -8 | /
CC1=NN(Cc2ccccc2)C(=O)C1 | 57* | -1 | -7 | 1 | -12 | 10 | 6
C=C(C)C1CC=C(C)/C(=N/NC(=O)CCC(=O)Nc2ccccc2Cl)C1 (centres undefined) | 15 | -2 | -6 | 0 | -12 | 3 | /
CCOC(=O)c1c(NC(=O)CCl)sc(CN(C)C)c1-c1ccccc1 | 77* | 1 | 0 | -1 | -1 | 4 | 91*
CCOCC(=O)Nc1nnc(Cc2ccc(OC)c(OC)c2)s1 | 24 | -2 | 7 | -1 | -9 | 5 | /
O=C(CNC(=O)c1cccs1)N=Nc1c(O)[nH]c2ccc([N+](=O)[O-])cc12 | 39* | -2 | -4 | 4 | 0 | 14 | 25
CC1(OC(=O)CCc2ccccc2)C(=O)C=C2C=C(c3ccc(C#N)cc3)N(C(CO)CO)C=C2C1=O (centres undefined) | 21 | 0 | 4 | -1 | 3 | 7 | /
O=C(NCCN1CCOCC1)NC1(C(F)(F)F)Oc2ccccc2O1 | 57* | -3 | -1 | -1 | -4 | 2 | 5
COc1cc(/C=C2\S/C(=N/S(=O)(=O)c3ccccc3)NC2=O)c([N+](=O)[O-])cc1OC | 38* | -2 | 4 | -1 | 6 | 13 | 31
O=C(CCN1C(=O)/C(=C/c2ccccc2Cl)SC1=S)NCCc1ccc(O)cc1 | 0 | -1 | -17 | -5 | -12 | 17 | /
COc1cc(C(=O)OCC(=O)NC2CCCCC2)cc2c1OCCO2 | / | -1 | -1 | / | 1 | 2 | /
COc1ccc(NC(=O)CSCC(=O)N2CCN(C(=O)c3ccco3)CC2)cc1 | / | 0 | 2 | / | 4 | 3 | /
Clc1ccc(NCc2ccsc2)cc1 | -1 | 1 | -4 | 3 | 0 | -35 | /
Cc1ccc(O)c(N=CC2=C(O)c3ccccc3C2=O)c1 | 68* | 0 | -4 | 16 | 34* | 27 | 26
CC(C)N(C(=O)CN1C(=O)NC(c2ccccc2)(c2ccccc2)C1=O)C(C)C | -2 | -4 | -1 | -1 | 6 | -4 | /
CCCCn1c(N)c(N(CCC(C)C)C(=O)CN2C(=O)C3CCCCC3C2=O)c(=O)[nH]c1=O (centres undefined) | 3 | -1 | -1 | 3 | 0 | 1 | /
COc1ccc(S(=O)(=O)N2CCOCC2)cc1NC(=O)Cc1ccc2c(c1)OCCO2 | / | -2 | -1 | / | 12 | 19 | /
COc1cc(-c2nnc(SCC(=O)c3ccc(C)cc3)o2)cc(OC)c1OC | 38* | -5 | -1 | -4 | -1 | 7 | 27
SMILES | GSTO1 inh | LYPLA1 inh | LYPLA2 inh | Fam108B inh | PME-1 primary | PREPL inh | GSTO1 inh conf | others
C=CCN1C(=O)C(CC(=O)O)SC1=Nc1ccc(C)cc1 (centres undefined) | -7 | -4 | -3 | -3 | -5 | 2 | /
CCC(CO)NCc1ccc(OCC(O)c2ccccc2)c(OC)c1 (centres undefined) | 5 | 1 | 8 | -4 | -2 | 6 | /
CC1=C(C#N)C(=O)N(C2CCS(=O)(=O)C2)C(=O)/C1=C\c1ccco1 (centres undefined) | 87* | -9 | 1 | 65* | -20 | 15 | 73*
CCOC(=O)CC1(NC(=O)C2CCC(=O)N(Cc3ccccc3F)C2)CCCCC1 (centres undefined) | 9 | -3 | -10 | -2 | 0 | 5 | /
COc1ccc(C(=O)N/N=C/c2c[nH]c3ccccc23)cc1 | -6 | -2 | -4 | -3 | 8 | 1 | /
CCc1cc(C(=O)N=Nc2c(O)[nH]c3c(Br)cc(Br)cc23)c2ccccc2n1 | 75* | -2 | 1 | 3 | 12 | 16 | 20
O=C(CCl)N1c2ccccc2SCC1c1ccccc1 (centres undefined) | 86* | 5 | -1 | 0 | 2 | 0 | 94* | GSTO1 recomb ABPP=75*
CCSc1nc(C)nc2sc(C)c(C)c12 | 5 | -5 | -2 | 1 | -3 | 7 | /
COc1cccc(-c2cc(=O)[nH][nH]2)c1 | 17 | -1 | 0 | -4 | -1 | -3 | /
CC1=NN(c2ccc(S(=O)(=O)O)cc2C)C(=O)C1 | 24 | -2 | -3 | -3 | -1 | -8 | /
COc1ccc(NS(=O)(=O)c2ccc3c(c2)oc(=O)n3C)cc1Cl | 51* | -1 | -2 | -4 | 1 | 26 | 57*
C[C@]12C=CC(=O)C=C1CC[C@@H]1C2=CC[C@]2(C)[C@@H](C(=O)CN3CCN(c4cc(N5CCCC5)nc(N5CCCC5)n4)CC3)CC[C@@H]12 | 51* | -2 | 1 | -5 | -3 | 26 | 45*
CCOc1cc(/C=C2/C(=O)N(c3ccccc3)N=C2C)ccc1OC(=O)c1ccco1 | 65* | -4 | -9 | 3 | 2 | 46* | 9
C=CCOc1ccccc1CN(C(=O)CCl)c1ccc2c(c1)OCO2 | 95* | -1 | 1 | -2 | 0 | 4 | 86* | GSTO1 recomb ABPP=75*
CCc1ccc(N2CC(C(=O)OCc3nc4ccsc4c(=O)[nH]3)CC2=O)cc1 (centres undefined) | / | 0 | 8 | / | -6 | 9 | /
O=C1CN(C(=O)COC(=O)CNC(=O)c2ccccc2)c2ccccc2N1 | 89* | 3 | -1 | -1 | 0 | -4 | 3
